Phagocytosis inh: inhibitors of macrophage phagocytosis, primary screen, imaging, J774A.1 cells, IgG beads; J774A.1 macrophage IgG-bead phagocytosis; AID 1029, 2008; inhibition, % at 5 µM; actives 0.07% (n = 110,000);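 active means inhibition above the mean of the plate negative controls plus 5 SD, cut at about 13% in these data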;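 further: phagocytic index as fraction of beads internalized from green versus red external bead signal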
MRP1 act: H69AR viability gain despite doxorubicin, primary screen, MRP-1 activator project, H69AR cells, CellTiter-Glo. viability rescue. viability increase, % at 10 µM. actives 0.61% (n = 140,000);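 active means viability gain under doxorubicin at or above a set limit, the compound median plus 3 SD, cut at about 4.7% in these data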;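 further: MRP-1 overexpressing cells given doxorubicin 25 µM after compound pretreatment; 18-22 h compound pretreatment then 72 h with doxorubicin before readout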
MRP resist rev: reversal of MRP1-mediated doxorubicin resistance, primary screen, H69AR cells, doxorubicin co-treatment; actives 0.04% (n = 85,000); AID 602, 2007; H69AR cells + 2 uM doxorubicin, CellTiter-Glo, 72 h; differential viability (reversal), % at 10 µM;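 active means viability drop by adding the cancer drug above about 55%, with treated viability meeting a 40% cutoff, limit read from the data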;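 further: larger differential means the compound sensitizes cells more to doxorubicin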
Of the large screens only hits and unclear results are named; the others gave an inactive call; [ ] = dose if it differs, or a comment. Sampled rows, rich in hits. Any-hit rate of the full collection: about 0.69%.

Cc1ccc(NC(=O)CS(=O)Cc2nc(-c3ccc(C)cc3)oc2C)cc1 (configuration not stated)	none
O=C(NN1C(=O)/C(=C/c2cccnc2)SC1=S)C(c1ccccc1)c1ccccc1	none (no result: Phagocytosis inh, MRP resist rev)
CCCCc1c(C)nc2c(OC)cccc2c1SCCC(=O)O	none (no result: MRP resist rev)
COc1cccc(Cn2nnc(C(=O)NCc3ccccc3Cl)c2N)c1	none
CC1CC(N(C(=O)c2ccccc2Cl)c2ccccc2)c2ccccc2N1 (configuration not stated)	none (no result: MRP resist rev)
CNc1nc(C(=O)O)nc(N2CCOCC2)n1	none (no result: Phagocytosis inh)
Cc1c(NC(=O)C(=O)/C=C(\O)c2ccc(Br)cc2)c(=O)n(-c2ccccc2)n1C	none (no result: MRP resist rev)
CN(Cc1ccccc1)c1ncnc2c1cnn2-c1ccccc1	MRP1 act 5.3
Cc1ccc(-c2ccc(/C=N/NC(=O)CN3CCCC3)o2)cc1Cl	none (no result: MRP resist rev)
Cc1nnc2n(Cc3ccccc3)c(=O)c3c4c(sc3n12)CN(Cc1ccccc1)CC4	none (no result: MRP1 act)
O=C(N[C@@H](c1ccccc1)[C@@H]1C[C@H]1C(=O)O)OCc1ccccc1	none (no result: Phagocytosis inh, MRP resist rev)
COC(=O)N/N=C/c1ccc(-c2ccc(C)c(Cl)c2)o1	MRP1 act 7.5 (no result: MRP resist rev)
CC(C)(Oc1ccc(Cl)cc1)C(=O)NC1=NN(c2ccccc2)C(=O)C1	none (no result: MRP resist rev)
Cc1ccc(N/N=C(\C#N)C(=N)N2CCOCC2)cc1	MRP1 act 6.5 (no result: MRP resist rev)
COc1ccc(-c2[nH]ncc2-c2cnn(-c3ccccc3)c2)c(O)c1	MRP1 act 46 (no result: MRP resist rev)
O=C(NCc1ccc(Cl)cc1)C(=O)NCC(c1ccco1)N1CCOCC1 (configuration not stated)	MRP1 act 9.1 (no result: MRP resist rev)
Cc1cc(C)cc(NC(=O)c2oc3ccccc3c2COc2ccccc2)c1	MRP1 act 5.2 (no result: MRP resist rev)
CCCCNC(=S)N(C)/N=C/c1ccc(OCc2ccc(C(=O)OC)cc2)c(OC)c1	none (no result: MRP resist rev)
Cc1ccc(C(=O)Oc2cc(-c3ccccc3)no2)cc1	none
CC(C)c1nc(SCC(=O)NCc2ccc3c(c2)OCO3)c2c(=O)n(C)c(=O)n(C)c2n1	none (no result: Phagocytosis inh, MRP1 act)
CCC(C(=O)NC(C)(C)C)N(C(=O)Cn1nnc(-c2ccccc2F)n1)c1cccc2c1CCCC2 (configuration not stated)	none (no result: Phagocytosis inh, MRP resist rev)
CC(=O)c1c(C)[nH]c(C(=O)Nc2nc(-c3ccc(Cl)cc3)cs2)c1C	MRP1 act 4.8 (no result: Phagocytosis inh, MRP resist rev)
CC(=O)N1CCN=C1SCc1ccc(C)cc1	MRP1 act 5.6
Brc1ccc(-c2nc3ncccn3c2NC2CCCCC2)o1	MRP resist rev 57.9
Cc1ccc(NC(=O)CN(C)C(=O)CCOc2cccc(C)c2)cc1	none (no result: MRP resist rev)
COc1cccc(NC(=O)c2oc3ccccc3c2NC(=O)C(C)(C)C)c1	none
CC(=O)c1c(C)[nH]c(C(=O)Nc2nc(-c3ccc(-c4ccccc4)cc3)cs2)c1C	none (no result: MRP resist rev)
COc1cc(/C=C/C(=O)OCC(=O)N2CCc3ccccc3C2)ccc1O	Phagocytosis inh 66[artifact] (no result: MRP resist rev)
C=C(C)C(=O)NC1=NN(c2ccccc2)C(=O)C1	MRP1 act 6.0 (no result: MRP resist rev)
Cc1[nH]c2ccccc2c1C(=O)C(=O)NCCc1ccc(S(N)(=O)=O)cc1	none (no result: MRP resist rev)
COc1ccc(-c2nc(CN3CCC(C(=O)NC(C)C)CC3)c(C)o2)cc1OC	none (no result: Phagocytosis inh, MRP1 act)
CCN(c1ccccc1)c1ncnc2c1cnn2-c1ccccc1	none
Cn1nc(C(F)(F)F)c2cc(NC(=O)OCc3ccc(F)cc3)sc21	none
Cc1c(Cl)cccc1-c1ccc(C(=O)N2CCN(c3ccc([N+](=O)[O-])cc3)CC2)o1	none (no result: MRP resist rev)
CCN(CC)S(=O)(=O)c1ccc(N2CCOCC2)c(NC(=O)C23CC4CC(CC(Cl)(C4)C2)C3)c1	none (no result: MRP resist rev)
CC(C)CNC(=O)c1oc2ccccc2c1COc1ccccc1	none (no result: MRP resist rev)
CC(=O)N1CCN=C1SCc1ccc(Cl)cc1	MRP1 act 6.4
O=C(CN(c1ccc(F)cc1)S(=O)(=O)c1ccc2c(c1)OCCO2)Nc1ccccc1	none
COc1ccc(CC(NC(C)=O)C(=O)N2CCN(C(=O)Nc3ccc(Cl)cc3)CC2)cc1OC (configuration not stated)	none (no result: MRP resist rev)
CC(C)Cc1nc2sc3c(=O)n(N)cnc3c2c2c1COC(C)(C)C2	none (no result: MRP resist rev)
COc1cc(/C=C/C(=O)OCC(=O)N2CCC(Cc3ccccc3)CC2)ccc1O	none (no result: MRP resist rev)
C=CCn1c(CNc2ccccc2)nnc1SCC(=O)N/N=C/c1ccccc1O	MRP1 act 5.3 (no result: MRP resist rev)
Cn1cccc1/C=C1\SC(=S)N(NC(=O)c2cccc(Cl)c2)C1=O	none (no result: MRP resist rev)
COc1ccc(C2CC(c3ccccc3)=NN2C(=O)COC(=O)c2cccnc2)cc1 (configuration not stated)	none (no result: MRP resist rev)
CCOC(=O)c1c(NC(=O)C(C)NCc2ccco2)sc2c1CCC(C)C2 (configuration not stated)	none (no result: MRP resist rev)
CCN(CC)S(=O)(=O)c1ccc(Cl)c(C(=O)Nc2nncs2)c1	none
CC(C)C(=O)N(Cc1cc2ccccc2[nH]c1=O)C(C)C	none
O=[N+]([O-])c1ccc(N/N=C/c2ccccc2)c(F)c1	MRP1 act 5.2 (no result: MRP resist rev)
CCOc1ccc(C(=O)N/N=C/c2ccccc2[N+](=O)[O-])cc1	none (no result: MRP resist rev)
COc1ccc(OC)c(S(=O)(=O)N2CCC(C(=O)N3CCc4ccccc4C3)CC2)c1	none
C/C(=N\NC(=O)c1ccccc1C)c1cccc([N+](=O)[O-])c1	none (no result: MRP resist rev)
CCC(C)(C)C1CCc2nc3ccccc3c(C(=O)OC(C)C(=O)Nc3c(C)n(C)n(-c4ccccc4)c3=O)c2C1 (configuration not stated)	none (no result: MRP resist rev)
CC(NC(=O)c1ccc(F)cc1)c1ccc2c(c1)CCCC2 (configuration not stated)	none (no result: MRP resist rev)
O=C1CSC(=NC(=O)c2ccccc2)N1	MRP1 act 6.2
CC1CCc2c(C(=O)OCC(=O)Nc3cccc(S(=O)(=O)N4CCCCCC4)c3)csc2C1 (configuration not stated)	MRP1 act 5.1 (no result: MRP resist rev)
CC(NC(=O)C1CCCC1)c1ccc2c(c1)OCCO2 (configuration not stated)	none
CN(C(=O)COC(=O)c1ccc2c(=O)n3c(nc2c1)CCC3)c1ccccc1	none (no result: Phagocytosis inh, MRP resist rev)
O=S(=O)(/N=C(/Nc1ccc(F)cc1F)c1ccccc1)c1ccc(Br)cc1	none (no result: MRP resist rev)
COc1ccccc1NC(=O)c1cccs1	none (no result: MRP resist rev)
CCc1c(C)nc2c(OC)cccc2c1SCCC(=O)O	Phagocytosis inh 36.8[artifact] (no result: MRP resist rev)
C=CCn1c(COc2cccc(C)c2)nnc1SCn1nnc2ccccc2c1=O	none (no result: MRP resist rev)
CCOC(=O)c1c(-c2cccs2)csc1NC(=O)CSc1ncn[nH]1	MRP1 act 6.0
COc1ccc(NC(=O)CCNS(=O)(=O)c2ccc(Br)s2)cc1	none (no result: Phagocytosis inh, MRP resist rev)
COc1ccc(CCNC(=O)CSCc2ccc([N+](=O)[O-])cc2)cc1OC	none (no result: MRP resist rev)
CCn1c2ccccc2c2cc(NC(=O)CC(C)=O)ccc21	MRP1 act 4.8 (no result: MRP resist rev)
COc1cc(SC)ccc1C(=O)NCCOc1c(C)cc(C)cc1C	none (no result: MRP resist rev)
CC(C)c1ccc(C2NC(=S)NC3=C2C(=O)CC(C)(C)C3)cc1 (configuration not stated)	none (no result: MRP resist rev)
Cc1ccc(OCCN2CCN(C(=O)CCC(=O)Nc3nnc(C(C)C)s3)CC2)cc1	none
CCOC(=O)C1(C(F)(F)F)N=C(C(F)(F)F)Nc2cc(C)c(C)cc21 (configuration not stated)	none (no result: MRP resist rev)
COc1cccc(Cn2nnc(C(=O)NCc3ccc(F)cc3)c2N)c1	MRP1 act 4.8
O=C(CN(c1ccccc1)S(=O)(=O)c1ccccc1)N/N=C/c1ccco1	none (no result: MRP resist rev)
CSCCC(NC(N)=O)C(=O)NCc1ccc(Cl)cc1 (configuration not stated)	none (no result: MRP resist rev)
CCC(C)c1ccccc1NC(=O)COC(=O)c1ccc(C)c(NC(=O)c2ccco2)c1 (configuration not stated)	none (no result: MRP resist rev)
Cc1cc(C)cc(NS(=O)(=O)c2ccc3oc(=O)ccc3c2)c1	none
COc1cc(SC)ccc1C(=O)NCCOc1ccc(Cl)cc1	MRP1 act 6.4 (no result: MRP resist rev)
CCn1c(CNC(=O)COc2ccc(C(C)C)cc2)nnc1SCC(=O)Nc1ccccc1C(C)C	MRP1 act 6.2 (no result: MRP resist rev)
Cc1ccc(S(=O)(=O)NC(=O)Nc2c(C)n(C)n(-c3ccccc3)c2=O)cc1	none
O=C(NN1C(=O)/C(=C\c2cccnc2)SC1=S)C(c1ccccc1)c1ccccc1	MRP1 act 5.5 (no result: MRP resist rev)
CNc1nc(SCC(=O)OC)nc(N2CCOCC2)n1	Phagocytosis inh 74[artifact]
